Laboratory results published in PubChem BioAssay (NCATS).
Results filed as inconclusive are left out. Where a call stands in place of a potency, no number is given. Values without a mark were called inactive. Calls of active or inactive are those of the source. Calls come from the whole dose curve; as a rule, active = well fitted inhibition curve with a large enough effect; inconclusive = small, poorly fitted or top-dose-only effect; inactive = no such curve, though single readings can be large or run the other way. Where a SMILES comes first, the peptide text is derived from it. [ ]: non-standard residue; d: D form. Hyp = O=C(O)[CH]1C[CH](O)CN1; Phe(ol) = N[CH](CO)Cc1ccccc1; Iva = CC[C](C)(N)C(=O)O; Aib = CC(C)(N)C(=O)O

Legend:
[1] = test system: Zika virus NS2B-NS3 protease (unlinked complex); experiment: Primary screen GU Rhodamine qHTS for Zika virus inhibitors: Unlinked NS2B-NS3 protease assay (AID 1347159); note: nearly all actives have a fitted effect of over 60% in size
Method in brief: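 Unlinked NS2B/NS3, 25 nM; Rhod110 peptide, 1.5 microM; compounds, up to 114 microM. Reaction run 15 min at RT in 10 mM Tris-HCl pH 8.0, 0.01% Tween 20; kinetic fluorescence change fitted with a 4-parameter Hill model.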

[2] = test system: Zika virus NS2B-NS3 protease (linked construct); experiment: Primary screen NINDS Rhodamine qHTS for Zika virus inhibitors (AID 1347160); note: nearly all actives have a fitted effect of over 55% in size
Method in brief: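 Single-chain NS2B-NS3 protease, 25 nM, pH 8.0; compounds preincubated 15 min. Activity: Rhodamine110 release from 1.5 microM substrate over 15 min, room temperature, data fitted to 4-parameter Hill.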

Compound: CCCCCCCCn1cc(CN(CC)CC)c2cc(-c3cnc(N)nc3)ccc21
- Potency [1]: inactive
- Potency [2]: inactive

Compound: Cc1cc2c(N3CCCC3)nc(N3CCCC3)nc2n1C
- Potency [1]: inactive
- Potency [2]: inactive

Compound: O=C(Nc1nc2cc(C(F)(F)F)cc(NC3CC3)n2n1)c1cccnc1
- Potency [1]: inactive
- Potency [2]: inactive

Compound: CCCCNc1ncc2c(-c3ccc(S(=O)(=O)N4CCOCC4)cc3)nn(C3CCC(O)CC3)c2n1 (stereo not given)
- Potency [1]: inactive
- Potency [2]: inactive

Compound: C[C@@H]1O[C@@H](O[C@H]2[C@H](OC(=O)[C@]34CCC(C)(C)C[C@H]3C3=CCC5[C@@]6(C)C[C@H](O)[C@H](O[C@@H]7O[C@H](CO)[C@@H](O)[C@H](O)[C@H]7O)[C@](CO)(C(=O)O)C6CC[C@@]5(C)[C@]3(C)C[C@H]4O)OC[C@H](O)[C@@H]2O)[C@H](O)[C@H](O)[C@H]1O[C@@H]1OC[C@@H](O)[C@H](O[C@@H]2OC[C@](O)(CO)[C@H]2O)[C@H]1O (stereo not given in full)
- activity change, negative = inhibition [1]: 10.7% [at 19.1 µM]
- activity change, negative = inhibition [2]: 31.9% [at 10.7 µM]

Compound: O=C(NC1CCN(CCCCC2(C(=O)NCC(F)(F)F)c3ccccc3-c3ccccc32)CC1)c1ccccc1-c1ccc(C(F)(F)F)cc1
- Potency [1]: inactive
- Potency [2]: inactive

Compound: COc1cc(/C=C2\CCCN([C@@H](C)c3ccc(F)cc3)C2=O)ccc1-n1cnc(C)c1
- Potency [1]: inactive
- Potency [2]: inactive

Compound: C[C@@H]1CCCN1CCc1cc2cc(-c3ccc(C#N)cc3)ccc2o1
- Potency [1]: inactive
- Potency [2]: inactive

Compound: CN(C)N(C)C(=O)[C@@]1(Cc2ccccc2)CCCN(C(=O)[C@@H](Cc2c[nH]c3ccccc23)NC(=O)C(C)(C)N)C1
- Potency [1]: inactive
- Potency [2]: inactive

Compound: CC(=O)O[C@@H]1CC[C@@]2(C)[C@H](CC[C@@H]3[C@@H]2C[C@H](OC(C)=O)[C@]2(C)[C@@H](C(C)=O)CC[C@@H]32)C1
- Potency [1]: inactive
- Potency [2]: inactive

Compound: Cc1nc2c(C(F)(F)F)cccc2nc1-c1ccc(-c2cccc(S(C)(=O)=O)c2)cc1
- Potency [1]: inactive
- Potency [2]: inactive

Compound: CCc1cnc(N2CCC(c3nc(COc4ccc(-n5cnnn5)cc4)cs3)CC2)nc1
- Potency [1]: inactive
- Potency [2]: inactive

Compound: O=C(c1c(F)ccc(NS(=O)(=O)N2CC[C@@H](F)C2)c1F)c1c[nH]c2ncc(-c3cnc(C4CC4)nc3)cc12
- Potency [1]: inactive
- Potency [2]: inactive

Compound: C=C1C(=O)OC2/C=C(\C)CC3C=C(CC/C=C(\C)CCC12)C(=O)O3 (stereo not given)
- Potency [1]: inactive
- Potency [2]: inactive

Compound: C[C@@H]1O[C@@H](O[C@H]2[C@@H](OC(=O)[C@]34CCC(C)(C)CC3C3=CCC5[C@@]6(C)C[C@H](O)[C@H](O[C@@H]7O[C@H](CO)[C@@H](O)[C@H](O)[C@H]7O[C@@H]7OC[C@@H](O)[C@H](O)[C@H]7O)[C@@](C)(C(=O)O)C6CC[C@@]5(C)[C@]3(C)CC4)OC[C@H](O)[C@@H]2O)[C@H](O)[C@H](O)[C@H]1O[C@@H]1OC[C@@H](O)[C@H](O)[C@H]1O (stereo not given in full)
- activity change, negative = inhibition [1]: 46.4% [at 19.1 µM]
- activity change, negative = inhibition [2]: 21.4% [at 10.7 µM]

Compound: CCCCCCCCC(=O)N[C@H](CN1CCCC1)[C@H](O)c1ccc2c(c1)OCCO2
- Potency [1]: inactive
- Potency [2]: inactive

Compound: C=C1CC[C@@H]2[C@](C)(CO)[C@H](O)CC[C@@]2(C)[C@@H]1/C=C/C1=CCOC1=O
- Potency [1]: inactive
- Potency [2]: inactive

Compound: NC(=O)c1cccc2[nH]c(-c3ccc(C4CCCN4)cc3F)nc12 (stereo not given)
- Potency [1]: inactive
- Potency [2]: inactive

Compound: CCCc1cc(C)[nH]c(=O)c1CNC(=O)c1cc(-c2ccnc(N3CCN(C)CC3)c2)cc2c1cnn2C(C)C
- Potency [1]: inactive
- Potency [2]: inactive

Compound: COC(=O)C[C@H]1[C@]2(C)C3=C(C)[C@H](c4ccoc4)C[C@H]3O[C@@H]2[C@H](O)C2[C@](C)(C(=O)OC)C=CC(=O)[C@@]21C (stereo not given in full)
- Potency [1]: inactive
- Potency [2]: inactive

Compound: COc1cc2c(cc1NS(=O)(=O)c1ccc(Br)cc1C)n(C)c(=O)n2C
- Potency [1]: inactive
- Potency [2]: inactive

Compound: CC(C)(O)C1CC(=O)C2(C)C(CCC3(C)C(c4ccoc4)OC(=O)C4OC432)C12CCC(=O)OC2 (stereo not given)
- Potency [1]: inactive
- Potency [2]: inactive

Compound: COC1C=C(C)C(O)(CO)C2(C)CCCC(C)(C)C12 (stereo not given)
- Potency [1]: inactive
- Potency [2]: inactive

Compound: O=C(Nc1ccc2[nH]c(=O)oc2c1)C(=O)N1CCC(Cc2ccc(F)cc2)CC1
- Potency [1]: inactive
- Potency [2]: inactive

Compound: CCC(C)(NC(=O)C(CCC(N)=O)NC(=O)C1CC(O)CN1C(=O)C(C)(C)NC(=O)C(C)(C)NC(=O)C(CC(C)C)NC(=O)CNC(=O)C(NC(=O)C(C)(C)NC(=O)C(C)(C)NC(=O)C(C)(C)NC(=O)C(Cc1ccccc1)NC(C)=O)C(C)C)C(=O)N1CC(O)CC1C(=O)NC(C)(C)C(=O)NC(CO)Cc1ccccc1 (stereo not given) (Ac-F[Aib][Aib][Aib]VGL[Aib][Aib][Hyp]Q[Iva][Hyp][Aib][Phe(ol)]; configuration not given here)
- activity change, negative = inhibition [1]: 8.8% [at 19.1 µM]
- outcome [2]: inactive [at 10.7 µM]
